Experimental data published in PubChem BioAssay (NCATS).
Values joined by “and” are separate entries in the source; they are usually repeats but may differ in a detail not shown here. Equal values may be shown once. Results filed as inconclusive are left out. Active and inactive are the calls of the source. Unless noted, calls follow the shape of the dose curve; as a rule, active = well fitted curve in the direction sought with a large enough effect; inconclusive = small, poorly fitted or top-dose-only effect, or another doubt; inactive = no such curve, though single readings can be large or run the other way.

biological target: Hexokinase-4 (Homo sapiens) + Glucokinase regulatory protein (Homo sapiens) (UniProt P35557+Q14397); assay: qHTS assay for inhibitors of recombinant human GCK-GKRP interaction: HTRF assay (AID 743207); conditions: recombinant GCK-GKRP HTRF binding, 60 min, with sorbitol-6-phosphate; series mostly up to 57.5 µM; activity change, negative = inhibition: at the top concentration;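 also: 0% = DMSO with GCK present and -100% = DMSO wells lacking GCK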
Sequence (P35557 whole entry, looked up): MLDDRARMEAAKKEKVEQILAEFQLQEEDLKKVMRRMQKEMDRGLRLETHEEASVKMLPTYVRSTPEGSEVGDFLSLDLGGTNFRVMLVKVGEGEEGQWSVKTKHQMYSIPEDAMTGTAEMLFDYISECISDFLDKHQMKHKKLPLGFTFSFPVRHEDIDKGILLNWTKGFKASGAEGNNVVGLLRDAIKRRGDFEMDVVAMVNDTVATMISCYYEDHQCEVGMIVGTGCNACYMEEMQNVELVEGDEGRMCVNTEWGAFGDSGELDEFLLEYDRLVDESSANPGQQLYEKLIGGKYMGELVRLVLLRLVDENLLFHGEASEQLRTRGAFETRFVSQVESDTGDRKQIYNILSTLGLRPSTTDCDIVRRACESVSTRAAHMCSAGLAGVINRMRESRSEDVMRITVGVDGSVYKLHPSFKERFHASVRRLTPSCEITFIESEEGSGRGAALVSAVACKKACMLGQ
Sequence (Q14397 whole entry, looked up): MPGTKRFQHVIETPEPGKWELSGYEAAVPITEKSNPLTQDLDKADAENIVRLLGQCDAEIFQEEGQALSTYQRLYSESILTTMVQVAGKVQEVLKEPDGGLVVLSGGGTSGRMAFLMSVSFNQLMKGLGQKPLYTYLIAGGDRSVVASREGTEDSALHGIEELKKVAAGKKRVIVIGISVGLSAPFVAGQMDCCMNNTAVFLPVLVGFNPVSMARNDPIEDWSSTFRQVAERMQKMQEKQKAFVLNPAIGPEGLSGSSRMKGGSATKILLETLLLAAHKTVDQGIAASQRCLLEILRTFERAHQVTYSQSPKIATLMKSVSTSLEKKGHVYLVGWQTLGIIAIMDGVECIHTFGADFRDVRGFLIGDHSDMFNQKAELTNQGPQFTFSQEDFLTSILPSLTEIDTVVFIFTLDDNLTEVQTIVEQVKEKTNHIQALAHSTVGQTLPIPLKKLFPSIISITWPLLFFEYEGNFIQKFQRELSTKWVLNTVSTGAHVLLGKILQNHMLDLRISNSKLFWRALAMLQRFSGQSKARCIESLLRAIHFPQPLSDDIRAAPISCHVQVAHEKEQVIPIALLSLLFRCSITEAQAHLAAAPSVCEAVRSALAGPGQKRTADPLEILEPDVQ
Procedure, shortened: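 5 nM GST-GCK + 5 nM FLAG-GKRP + 2 uM S6P, pH 7.1 buffer (25 mM Hepes, 2 mM MgCl2, 25 mM KCl, 1 mM DTT, Tween/BSA); pin-transferred cpd; anti-FLAG XL665/anti-GST K; 60 min RT; HTRF.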

With O=C(O)COCCN1CCN(C(c2ccccc2)c2ccc(Cl)cc2)CC1 (configuration not stated) as the compound, how does the “activity change, negative = inhibition” value read?
The value was 7.48% (inactive).

Which “activity change, negative = inhibition” value does the source give for O=C(Nc1nc2ccccc2n1CCN1CCOCC1)c1cccc([N+](=O)[O-])c1 here?
The value was 2.21% (inactive).

For CCCCNc1cc(C(=O)O)cc(S(N)(=O)=O)c1Oc1ccccc1, which “activity change, negative = inhibition” value is on record?
Its value is -3.18% (inactive).

For Oc1ccc(C2CNCCc3c2cc(O)c(O)c3Cl)cc1 (configuration not stated), which “activity change, negative = inhibition” value is on record?
The value was 4.13% (inactive).

With CCC(C)N(C)C(=O)c1cc2ccccc2c(-c2ccccc2Cl)n1 (configuration not stated) as the compound, how does the “activity change, negative = inhibition” value read?
The value was 2.13% (inactive).

For Cc1[nH]c(=O)c(C#N)cc1-c1ccc2nccn2c1, which “activity change, negative = inhibition” value is on record?
The value was 5.77% (inactive).

For CCN(CC)CCCC(C)Nc1ccnc2cc(Cl)ccc12 (configuration not stated), which “activity change, negative = inhibition” value is on record?
Its value is 7.61% (inactive).

With CC(C)C[C@H](NC(=O)[C@@H](O)[C@H](N)Cc1ccccc1)C(=O)O as the compound, how does the “activity change, negative = inhibition” value read?
The value was 5.85% (inactive).

For CCOC(=O)N1CCC(=C2c3ccc(Cl)cc3CCc3cccnc32)CC1, which “activity change, negative = inhibition” value is on record?
The value was 0.435% (inactive).

For Nc1ccc(S(=O)(=O)Nc2ccnn2-c2ccccc2)cc1, which “activity change, negative = inhibition” value is on record?
Its value is 14.6% (inactive).

For NCCc1ccc(O)c(O)c1, which “activity change, negative = inhibition” value is on record?
Its value is -3.62% (inactive).

tested on: not listed separately; assay: qHTS Assay for Identifying Gametocytocidal Compounds (AID 743244); also: potency is read from the fitted curve at half-maximal effect;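 as to max response: % is scaled to controls: 0 for no effect and ±100 for the full control effect; actives lower the fluorescent signal which means gametocytes are killed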; conditions: P. falciparum 3D7 stage III-V gametocytes, alamarBlue, 72 h; max response: stronger effect = lower value
Procedure, shortened: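 P. falciparum 3D7 stage III–V gametocytes (20,000 cells/well) were exposed to compounds for 72 h at 37 °C, 5% CO2. AlamarBlue was then added for 24 h; decreased resorufin fluorescence (Ex 525/Em 598 nm) indicated loss of viability.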

For Cc1ccc(NC(=O)c2cccc(C(C)(C)C#N)c2)cc1Nc1ccc2ncn(C)c(=O)c2c1, which max response is on record?
The max response was -12.3% (inactive).

Which max response does the source give for O=c1ncn2nc(Sc3ccc(F)cc3F)ccc2c1-c1c(Cl)cccc1Cl here?
Its max response is 5.63% (inactive).

Which max response does the source give for Cn1cc(-c2ccc3nnc(C(F)(F)c4ccc5ncccc5c4)n3n2)cn1 here?
Its max response is -4.32% (inactive).

Which max response does the source give for COCC(=O)NCC=Cc1ccc2ncnc(Nc3ccc(Oc4ccc(C)nc4)c(C)c3)c2c1 here?
The max response was -4.65% (inactive).

Which max response does the source give for O=C(O)[C@@H](c1ccc(OCc2ccc3ccccc3n2)cc1)C1CCCC1 here?
Its max response is 46.8% (inactive).

Which max response does the source give for Nc1ncnc2nc(-c3ccc(N4CCOCC4)nc3)cc(-c3cccc(Br)c3)c12 here?
The max response was -13.8% (inactive).

Which max response does the source give for CCCC(CCC)C(=O)O here?
The max response was 8.46% (inactive) and 5.84% (inactive).

Which max response does the source give for O=C(OCC#CCSc1nnc(-c2ccc3ccccc3c2)o1)c1cc2ccccc2s1 here?
Its max response is 9.28% (inactive).

With CCc1ccc(CCOc2ccc(CC3SC(=O)NC3=O)cc2)nc1 (configuration not stated) as the compound, how does the max response read?
The max response was 40% (inactive) and -8.95% (inactive).

Which max response does the source give for COc1ccc2nc(S(=O)Cc3ncc(C)c(OC)c3C)[nH]c2c1 (configuration not stated) here?
The max response was -5.18% (inactive) and -4.42% (inactive).

With CC(C)(C)NCC(O)c1ccc(O)c(CO)c1 (configuration not stated) as the compound, how does the max response read?
Its max response is 0.0655% (inactive) and 23.1% (inactive).

For CNC(=O)c1ccccc1Sc1ccc2c(/C=C/c3ccccn3)n[nH]c2c1, which max response is on record?
Its max response is 40.9% (inactive).

Which max response does the source give for O=C(Nc1ccc(F)c(C(F)(F)F)c1)Nc1nnc(-c2ccncc2)s1 here?
The max response was 6.18% (inactive).

Which max response does the source give for COc1ccc2c3n(c(=NC(=O)c4cccnc4)nc2c1OC)CCN3 here?
The max response was -25% (inactive).

Which max response does the source give for O=C(Nc1cccnc1)N1CCC(Cc2cccc(Oc3ccc(C(F)(F)F)cn3)c2)CC1 here?
The max response was -7.98% (inactive).

For CCN(CCCO)CCCOc1ccc2c(Nc3cc(CC(=O)Nc4cccc(F)c4)[nH]n3)ncnc2c1, which Potency is on record?
Its Potency is 0.743 µM (active).

Which max response does the source give for N#CC[C@H](C1CCCC1)n1cc(-c2ncnc3[nH]ccc23)cn1 here?
Its max response is 2.34% (inactive).

With Cc1ccc2c(c1)C(=O)[C@@]1(O)CCN(c3ccccc3)C1=N2 as the compound, how does the max response read?
Its max response is -1.35% (inactive).

Which max response does the source give for N#Cc1ccc(C(c2ccc(C#N)cc2)n2cncn2)cc1 here?
The max response was 16.5% (inactive) and 0.241% (inactive).

With COc1nc(-c2ccc3c(c2)OCO3)n(-c2ccc(NC(=O)CSc3ccccc3)cc2)n1 as the compound, how does the max response read?
The max response was 6.75% (inactive).

With CCC(=O)N[C@H]1CC[C@H](C(=O)N(C)c2ccc(-c3nc4ccccc4o3)cc2)C1 as the compound, how does the max response read?
The max response was 65.6% (inactive).

Which max response does the source give for Nc1nccc(-c2ccc3noc(-c4ccc(Cl)cc4)c3c2)n1 here?
Its max response is -14.8% (inactive).

With CC[C@H](Nc1ncnc2nc[nH]c12)c1nc2cccc(F)c2c(=O)n1-c1ccccc1 as the compound, how does the max response read?
The max response was 14.6% (inactive).

Which max response does the source give for CN(C)c1ccc(Nc2nc(N)n(C(=O)c3c(F)cccc3F)n2)cc1 here?
Its max response is -28% (inactive).

With C[C@@H]1CN(Cc2ccc(F)cc2)[C@@H](C)CN1C(=O)c1cc2c(C(=O)C(=O)N(C)C)cn(C)c2cc1Cl as the compound, how does the max response read?
The max response was 12.3% (inactive).

Which max response does the source give for CCOC(=O)C1=C[C@@]2(CC)CCCN3CCc4c(n1c1ccccc41)[C@H]32 here?
Its max response is -2.64% (inactive).

tested on: not listed separately; assay: qHTS profiling for inhibitors of Plasmodium falciparum (3D7) proliferation (AID 743322; call rule not given here;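 also: infected erythrocytes exposed to compound for 72 h before lysis; 100% = DMSO vehicle wells and 0% = 0.29 µM artemisinin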); conditions: P. falciparum 3D7 proliferation; at 28.7 µM (top of the series) unless noted
Procedure, shortened: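 Erythrocytes infected with P. falciparum (0.3% parasitemia, 2.5% hematocrit) incubated with compounds 72 h at 37 C, 5% CO2. Lysis with saponin/Triton buffer containing SYBR Green I, overnight at room temperature in the dark; DNA fluorescence (485/535 nm) normalised to 0.29 uM artemisinin and DMSO.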

With Cc1ccc(NC(=O)c2cccc(C(C)(C)C#N)c2)cc1Nc1ccc2ncn(C)c(=O)c2c1 as the compound, how does the remaining parasite growth % (stronger effect = lower value) read?
The remaining parasite growth % (stronger effect = lower value) was 34.8%.

With O=c1ncn2nc(Sc3ccc(F)cc3F)ccc2c1-c1c(Cl)cccc1Cl as the compound, how does the remaining parasite growth % (stronger effect = lower value) read?
The remaining parasite growth % (stronger effect = lower value) was 32.8%.

Which remaining parasite growth % (stronger effect = lower value) does the source give for Cn1cc(-c2ccc3nnc(C(F)(F)c4ccc5ncccc5c4)n3n2)cn1 here?
The remaining parasite growth % (stronger effect = lower value) was 40.4%.

For COCC(=O)NCC=Cc1ccc2ncnc(Nc3ccc(Oc4ccc(C)nc4)c(C)c3)c2c1, which remaining parasite growth % (stronger effect = lower value) is on record?
The remaining parasite growth % (stronger effect = lower value) was 28.2%.

Which remaining parasite growth % (stronger effect = lower value) does the source give for O=C(O)[C@@H](c1ccc(OCc2ccc3ccccc3n2)cc1)C1CCCC1 here?
The remaining parasite growth % (stronger effect = lower value) was 114%.

For O=C(OCC#CCSc1nnc(-c2ccc3ccccc3c2)o1)c1cc2ccccc2s1, which remaining parasite growth % (stronger effect = lower value) is on record?
The remaining parasite growth % (stronger effect = lower value) was 117%.

Which remaining parasite growth % (stronger effect = lower value) does the source give for CCc1ccc(CCOc2ccc(CC3SC(=O)NC3=O)cc2)nc1 (configuration not stated) here?
The remaining parasite growth % (stronger effect = lower value) was 92%.

With COc1ccc2nc(S(=O)Cc3ncc(C)c(OC)c3C)[nH]c2c1 (configuration not stated) as the compound, how does the remaining parasite growth % (stronger effect = lower value) read?
Its remaining parasite growth % (stronger effect = lower value) is 91.3% and 101%.

With CCC(C)N(C)C(=O)c1cc2ccccc2c(-c2ccccc2Cl)n1 (configuration not stated) as the compound, how does the remaining parasite growth % (stronger effect = lower value) read?
The remaining parasite growth % (stronger effect = lower value) was 86.5%.

Which remaining parasite growth % (stronger effect = lower value) does the source give for Cc1[nH]c(=O)c(C#N)cc1-c1ccc2nccn2c1 here?
Its remaining parasite growth % (stronger effect = lower value) is 105%.

For O=C(Nc1ccc(F)c(C(F)(F)F)c1)Nc1nnc(-c2ccncc2)s1, which remaining parasite growth % (stronger effect = lower value) is on record?
Its remaining parasite growth % (stronger effect = lower value) is 94.5%.

With COc1ccc2c3n(c(=NC(=O)c4cccnc4)nc2c1OC)CCN3 as the compound, how does the remaining parasite growth % (stronger effect = lower value) read?
The remaining parasite growth % (stronger effect = lower value) was 0.12%.

With O=C(Nc1cccnc1)N1CCC(Cc2cccc(Oc3ccc(C(F)(F)F)cn3)c2)CC1 as the compound, how does the remaining parasite growth % (stronger effect = lower value) read?
Its remaining parasite growth % (stronger effect = lower value) is 8.79%.

With CCN(CCCO)CCCOc1ccc2c(Nc3cc(CC(=O)Nc4cccc(F)c4)[nH]n3)ncnc2c1 as the compound, how does the remaining parasite growth % (stronger effect = lower value) read?
Its remaining parasite growth % (stronger effect = lower value) is -1.31%.

With CCN(CC)CCCC(C)Nc1ccnc2cc(Cl)ccc12 (configuration not stated) as the compound, how does the remaining parasite growth % (stronger effect = lower value) read?
Its remaining parasite growth % (stronger effect = lower value) is 0.37%.

For CC(C)C[C@H](NC(=O)[C@@H](O)[C@H](N)Cc1ccccc1)C(=O)O, which remaining parasite growth % (stronger effect = lower value) is on record?
The remaining parasite growth % (stronger effect = lower value) was 2.82%.

For N#CC[C@H](C1CCCC1)n1cc(-c2ncnc3[nH]ccc23)cn1, which remaining parasite growth % (stronger effect = lower value) is on record?
Its remaining parasite growth % (stronger effect = lower value) is 57.9%.

With Cc1ccc2c(c1)C(=O)[C@@]1(O)CCN(c3ccccc3)C1=N2 as the compound, how does the remaining parasite growth % (stronger effect = lower value) read?
Its remaining parasite growth % (stronger effect = lower value) is 104%.

With N#Cc1ccc(C(c2ccc(C#N)cc2)n2cncn2)cc1 as the compound, how does the remaining parasite growth % (stronger effect = lower value) read?
Its remaining parasite growth % (stronger effect = lower value) is 85.5%.

With COc1nc(-c2ccc3c(c2)OCO3)n(-c2ccc(NC(=O)CSc3ccccc3)cc2)n1 as the compound, how does the remaining parasite growth % (stronger effect = lower value) read?
Its remaining parasite growth % (stronger effect = lower value) is 96.2%.

Which remaining parasite growth % (stronger effect = lower value) does the source give for CCC(=O)N[C@H]1CC[C@H](C(=O)N(C)c2ccc(-c3nc4ccccc4o3)cc2)C1 here?
The remaining parasite growth % (stronger effect = lower value) was 58.5%.

With Nc1nccc(-c2ccc3noc(-c4ccc(Cl)cc4)c3c2)n1 as the compound, how does the remaining parasite growth % (stronger effect = lower value) read?
Its remaining parasite growth % (stronger effect = lower value) is 77.1%.

With CN(C)c1ccc(Nc2nc(N)n(C(=O)c3c(F)cccc3F)n2)cc1 as the compound, how does the remaining parasite growth % (stronger effect = lower value) read?
Its remaining parasite growth % (stronger effect = lower value) is 4.41%.

With C[C@@H]1CN(Cc2ccc(F)cc2)[C@@H](C)CN1C(=O)c1cc2c(C(=O)C(=O)N(C)C)cn(C)c2cc1Cl as the compound, how does the remaining parasite growth % (stronger effect = lower value) read?
The remaining parasite growth % (stronger effect = lower value) was 69.2%.

For CCOC(=O)C1=C[C@@]2(CC)CCCN3CCc4c(n1c1ccccc41)[C@H]32, which remaining parasite growth % (stronger effect = lower value) is on record?
Its remaining parasite growth % (stronger effect = lower value) is 66.2% [at 18.4 µM].
